A selection: hits, their analogues and other compounds. The true share with any hit is near 19%.
ELG1 repair inh – ELG1-dependent DNA repair inhibition; 330,000 compounds, 2.3% hits; Potency, µM (doses to about 46.1 µM), for inactives: at the top dose activity change, negative = inhibition, usual class: inhibitors; HEK293T ELG1-luciferase reporter, luminescence, 16 h; DNA damage induced by 5-fluorouridine; further: potency means the concentration at half of the fitted maximal effect; nearly all actives have a fitted effect of over 55% in size
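DMSO vehicle served as the neutral condition. Each well held 2,000 cells given 5-fluorouridine plus compound; after 16 hr at 37 °C/5% CO2, ONE-Glo was added and luciferase measured 30 min later.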
TDP1 block – inhibitors of human tyrosyl-DNA phosphodiesterase TDP1; Potency, µM (titrated, usually from 130 µM), inactives show at the highest dose activity change, negative = inhibition, usual class: inhibitors; recombinant TDP1, AlphaScreen DNA substrate cleavage; 350,000 compounds, 0.28% hits; Q9NUW8; AID 485290; further: potency means the concentration at half of the fitted maximal effect; nearly all actives have a fitted effect of over 40% in size
Target sequence (Q9NUW8 whole entry, looked up): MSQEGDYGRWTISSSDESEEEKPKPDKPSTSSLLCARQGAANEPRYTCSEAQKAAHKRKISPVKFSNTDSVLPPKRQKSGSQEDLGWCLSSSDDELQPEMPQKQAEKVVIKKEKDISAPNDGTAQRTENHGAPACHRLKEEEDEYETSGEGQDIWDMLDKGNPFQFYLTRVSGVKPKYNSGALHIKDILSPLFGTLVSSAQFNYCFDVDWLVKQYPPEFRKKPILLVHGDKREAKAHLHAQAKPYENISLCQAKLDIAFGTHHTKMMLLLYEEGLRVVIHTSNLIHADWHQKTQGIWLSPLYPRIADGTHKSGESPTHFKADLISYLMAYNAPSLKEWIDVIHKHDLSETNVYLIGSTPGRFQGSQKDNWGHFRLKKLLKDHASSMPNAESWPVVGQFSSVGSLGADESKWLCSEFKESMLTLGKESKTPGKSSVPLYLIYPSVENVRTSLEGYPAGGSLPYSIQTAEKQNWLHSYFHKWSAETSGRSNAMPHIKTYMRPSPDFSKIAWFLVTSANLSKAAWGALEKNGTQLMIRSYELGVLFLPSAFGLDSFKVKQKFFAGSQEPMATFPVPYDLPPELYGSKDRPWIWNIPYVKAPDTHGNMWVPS
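Recombinant E. coli-expressed Tdp1 (1 nM) preincubated with compound 15 min at RT, then 5'-biotin/3'-phosphotyrosine-FITC DNA substrate (15 nM) added for 5 min. AlphaScreen beads (10 ug/ml) added, 10 min RT; tyrosine-FITC cleavage read as signal loss.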
TDP1 cell noCPT – qHTS for Inhibitors of human tyrosyl-DNA phosphodiesterase 1 (TDP1): qHTS in cells in absence of CPT. DT40 Tdp1-/- hTDP1 cells, no CPT, ATP luminescence, 48 h. Potency, µM (top dose mostly 46.2 µM), without a hit: top-dose activity change, negative = growth inhibition, most hits filed as inhibitors. 420,000 compounds, 15% hits. AID 686978, 2013; further: potency means the concentration at half of the fitted maximal effect; nearly all actives have a fitted effect of over 55% in size
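Chicken DT40 Tdp1-/- cells complemented with human TDP1, screened without camptothecin (DMSO vehicle only), 400 cells/well. Compounds pin-transferred, cells incubated at 37 °C for at least 48 hr. Growth read as ATP-dependent luminescence (CellTiter-Glo, 30 min at RT).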
IL1B secr inh – inhibitors of inflammasome signaling (IL-1 beta secretion); THP-1 LPS/ATP IL-1B secretion, AlphaLISA, 16 h; hits give low values; activity change, % at 57.5 µM; 360,000 compounds, 4.7% hits; in the data active means activity change below about -50%; inconclusive means mostly about -30% to -49%
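THP-1 cells pretreated 1 hr with compounds (up to 57.5 uM final), then stimulated with LPS (250 ng/mL final) plus ATP (1.25 mM final); secreted IL-1B measured by AlphaLISA after 16 hr, decreased signal indicating inhibition.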
TDP1 cell CPT – DT40-hTDP1 cell growth loss with CPT. AID 686979. chicken DT40 Tdp1-/-;hTDP1 cells + 20 nM CPT, ATP luminescence, 48 h. Potency, µM (top dose mostly 46.2 µM), inactives show top-dose activity change, negative = growth inhibition, most hits filed as inhibitors. 420,000 compounds, 12% hits; further: potency means the concentration at half of the fitted maximal effect; nearly all actives have a fitted effect of over 55% in size
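Chicken DT40 Tdp1-/- cells complemented with human TDP1, 400 cells/well, exposed to compounds plus 20 nM camptothecin for at least 48 h at 37 C; viability read as ATP content by CellTiter-Glo luminescence.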
Giardia killer – kills Giardia lamblia; Giardia lamblia trophozoite viability; activity change, % at 7.66 µM, hits read low; 340,000 compounds, 0.15% hits; in the data active means activity change below about -80%; inconclusive means between about -30% and that limit;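 further: parasites exposed to compound for two days anaerobically before the ATP read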
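Viability, read as ATP luminescence: trophozoites at 100 cells/well, compound added, 48 hrs anaerobic at 37 deg C, then 15-30 min room-temperature development before reading.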
* hit, by the source's call; [ ] = another dose, or the depositor's remark. Unless noted, the call rests on the fitted dose curve; in most records, active means well fitted curve in the direction sought with a large enough effect; inconclusive means small, poorly fitted or top-dose-only effect, or another doubt; inactive means no such curve, though single readings can be large; an effect the other way counts as inactive or inconclusive. On the % scale 0 is the no-effect control and ±100 the full control effect.

What do the screens show for `CSCC[C@H](NC(=O)C1CCN(S(=O)(=O)c2ccc(C)cc2C)CC1)c1nc2ccccc2[nH]1`?
ELG1 repair inh: inconclusive; TDP1 block: 3%; TDP1 cell noCPT: inconclusive; IL1B secr inh: inconclusive; TDP1 cell CPT: inconclusive; Giardia killer: -12

What do the screens show for `COC(=O)C1CCN(Cc2ccc3c(c2)CN(C(=O)c2ccc4nc(C)c(C)nc4c2)CCO3)CC1`?
TDP1 cell noCPT: -16%; TDP1 cell CPT: 2%[9.04 µM]

What do the screens show for `CCCCOc1ccc(SCCCN2CCOCC2)cc1`?
TDP1 cell noCPT: inconclusive; IL1B secr inh: -8; TDP1 cell CPT: inconclusive; Giardia killer: -24

What do the screens show for `CCOC(=O)NN1C(=O)c2ccccc2NC1c1cccs1` (configuration not stated)?
ELG1 repair inh: -6%; TDP1 cell noCPT: 7%; IL1B secr inh: 16; TDP1 cell CPT: -3%; Giardia killer: inconclusive

What do the screens show for `COc1ccc(C)cc1NCc1ccc([N+](=O)[O-])cc1`?
ELG1 repair inh: inconclusive; TDP1 cell noCPT: -24%; IL1B secr inh: 6; TDP1 cell CPT: 0%; Giardia killer: 19

What do the screens show for `COc1ccc(/C=C/C(=O)Nc2c(C)nn(C)c2C)cc1COc1ccc(Cl)cc1Br`?
ELG1 repair inh: inconclusive; TDP1 block: 0%; TDP1 cell noCPT: inconclusive; IL1B secr inh: inconclusive; TDP1 cell CPT: 18µM*; Giardia killer: 1

What do the screens show for `CC(/C=C/c1ccccc1F)=N\NC(=O)c1ccc(Cl)cc1`?
ELG1 repair inh: 16%; TDP1 block: 5%; TDP1 cell noCPT: 15µM*; IL1B secr inh: 0; TDP1 cell CPT: 15µM*; Giardia killer: -1

Results for COc1ccc(NC(=O)c2c(NC(=O)CNCc3ccco3)sc3c2CCC3)cc1 ?
ELG1 repair inh: inconclusive; TDP1 block: 0%; TDP1 cell noCPT: -19%; IL1B secr inh: 0; TDP1 cell CPT: -17%; Giardia killer: -9

How did COc1ccc(S(=O)(=O)N2CCN(C(=O)c3cccs3)CC2)cc1 do in these assays?
ELG1 repair inh: inconclusive; TDP1 block: 6%; TDP1 cell noCPT: -17%; IL1B secr inh: -12; TDP1 cell CPT: -13%; Giardia killer: 2

What do the screens show for `Cc1c(C(=O)NCc2ccc(C(F)(F)F)cc2)sc(=O)n1Cc1ccc(S(=O)(=O)N(C)C)cc1`?
TDP1 cell noCPT: 23µM*; IL1B secr inh: 0; TDP1 cell CPT: 23µM*

How did COc1ccc(/C=N/NC(=O)CNC(=O)c2ccc3c(c2)OCCO3)c(C(=O)O)c1OC do in these assays?
ELG1 repair inh: 16%; TDP1 block: 1%; TDP1 cell noCPT: 5%; IL1B secr inh: 1; TDP1 cell CPT: -2%; Giardia killer: 4

How did CCCCN(CC)Cc1ccc(CNC(=O)Nc2ccc(Cl)cc2)o1 do in these assays?
ELG1 repair inh: -15%; TDP1 block: -2%; TDP1 cell noCPT: 5.8µM*; IL1B secr inh: -62*; TDP1 cell CPT: 3.3µM*; Giardia killer: 30

How did CCN(C[C@H]1N[C@@](CC)(C(=O)OC)[C@H]2C(=O)N(Cc3ccccc3)C(=O)[C@@H]12)S(=O)(=O)c1ccc(F)cc1 do in these assays?
ELG1 repair inh: inconclusive; TDP1 block: 1%; TDP1 cell noCPT: 21µM*; IL1B secr inh: -16; TDP1 cell CPT: inconclusive; Giardia killer: 3

What do the screens show for `Nc1ccc(-c2ccc(N)c(O)c2)cc1O`?
TDP1 block: 12%

How did Cc1cc(C)c2c(c1)cc(C)c1nnc(SCC(=O)N3CCCc4ccccc43)n12 do in these assays?
ELG1 repair inh: -8%; TDP1 block: 4%; TDP1 cell noCPT: -27%; IL1B secr inh: 0; TDP1 cell CPT: 4%; Giardia killer: -19

How did COc1ccc(CN2C(=O)C(C)Nc3ncnc(N4CCc5ccccc5C4)c32)cc1 (configuration not stated) do in these assays?
TDP1 cell noCPT: 4.6µM*; IL1B secr inh: 48; TDP1 cell CPT: 4.6µM*

Results for COc1ccc(Cl)cc1-c1noc([C@@H]2O[C@H](CO)[C@H](O)[C@H](O)[C@H]2O)n1 ?
TDP1 cell noCPT: -14%; IL1B secr inh: 23; TDP1 cell CPT: inconclusive

How did COc1ccc(-c2cn(-c3ccc(Cl)cc3)c3[n+]2CCCCC3)cc1 do in these assays?
ELG1 repair inh: 12µM*; TDP1 block: 8%; TDP1 cell noCPT: 2.6µM*; IL1B secr inh: inconclusive; TDP1 cell CPT: 2.3µM*; Giardia killer: 28

Results for COCC(C)n1c(C)cc(C(=O)COc2ccc(S(=O)(=O)N3CCOCC3)cc2Cl)c1C (configuration not stated) ?
ELG1 repair inh: -26%; TDP1 block: 12%; TDP1 cell noCPT: inconclusive; IL1B secr inh: -3; TDP1 cell CPT: 21µM*; Giardia killer: -26

What do the screens show for `O=C1CC(c2cccs2)Cc2nc(NC(=O)C3CC3)ncc21` (configuration not stated)?
ELG1 repair inh: 1%; TDP1 block: 0%; TDP1 cell noCPT: -7%; IL1B secr inh: -15; TDP1 cell CPT: 2%; Giardia killer: -20

What do the screens show for `N=c1n(CC(=O)c2ccc(Br)s2)c2ccccc2n1Cc1ccccc1`?
ELG1 repair inh: inconclusive; TDP1 block: -5%; TDP1 cell noCPT: 4.6µM*; IL1B secr inh: -104*; TDP1 cell CPT: 5.2µM*; Giardia killer: 5

What do the screens show for `Cc1c2ccccc2cc(Cc2ccccc2)[n+]1C`?
ELG1 repair inh: -12%; TDP1 block: 3%; TDP1 cell noCPT: 13µM*; IL1B secr inh: 18; TDP1 cell CPT: 23µM*; Giardia killer: 18

How did CCn1c(C(=O)O)c(CC(=O)Nc2ccccc2OC)c2ccccc21 do in these assays?
ELG1 repair inh: -3%; TDP1 cell noCPT: 19%; IL1B secr inh: 0; TDP1 cell CPT: -4%; Giardia killer: 19

What do the screens show for `O=C(NC(c1ccccc1)c1ccccc1)c1ccc(Br)o1`?
ELG1 repair inh: 15%; TDP1 block: 5%; TDP1 cell noCPT: inconclusive; IL1B secr inh: -9; TDP1 cell CPT: inconclusive; Giardia killer: 8

Results for CCCCCOc1ccc(/C=C/c2c([N+](=O)[O-])c(=O)n(C)c(=O)n2C)cc1 ?
ELG1 repair inh: inconclusive; TDP1 cell noCPT: 21µM*; IL1B secr inh: -86*; TDP1 cell CPT: 18µM*; Giardia killer: 17
